Experimental data taken from PubChem BioAssay (NCATS).
Records with an inconclusive call do not appear. Activity calls are given as the source filed them. Calls follow the shape of the dose curve; as a rule, active = well fitted cell-killing curve with a large enough effect; inconclusive = small, poorly fitted or top-dose-only effect, or effect the other way; inactive = no such curve, though single readings can be large or run the other way.

Experiment: Viability qHTS for spleen associated tyrosine kinase inhibitor (SYKi) drug resistant MV4-11 cells (AID 1963824); also: nearly all actives have a fitted effect of over 35% in size
Conditions: SYKi-resistant MV4-11 viability, CellTiter-Glo, 72 h; series mostly up to 45 µM
Excerpt: Department of Medicine, Hematology/Oncology
University Hospital Frankfurt, Germany.
Trials have shown promising clinical activity of the selective SYK inhibitor entospletinib in patients with high expressing HOXA9/MEIS1 acute leukemias. As the development of resistance mechanisms is a common problem in the use of targeted drugs, we performed a chemical library screen to identify drug sensitivities in SYK inhibitor resistant AML cells. […] Glucocorticoids are potent immunosuppressants which work in part by inhibiting the transcription of cytokine genes.
Described herein is a viability screen to look for activity in the SYK inhibitor drug resistant cell line against four NCATS compound libraries (MIPE 5.0, NPC, NPACT, and Kinase) totaling 11372 compounds. Active hits were reacquired for confirmation and further secondary assay testing.
SEQUENCE No. (e.g., 1, 2, 3, etc.); […] (e.g., Cells, Incubation, Reagent, etc.); VALUE; DESCRIPTION.
1; Media; 2uL; white, solid-bottom Corning assay plate.
2; Compounds; 23nL; Echo acoustic dispenser.
3; Cell; 5uL; 500 cells per well.
4: Incubation; 72hr; 37 C, 5% CO2, 95% humidity.
5; Reagent; 3uL; CellTiter-Glo reagent (Promega).
6; Incubation; 10min; room temperature.
7; Detection; Luminescence; ViewLux plate reader (PerkinElmer).
NOTES (numbers refer to Sequence numbers above
1. Quantitative high-throughput screening (qHTS) of small molecule compounds was conducted on drug resistant SYKi MV4-11 cell line.
2. Twenty-three nanoliter of small molecule compounds were added to each assay plates using the Echo acoustic dispenser (Beckman Coulter).
3. Cells were seeded into the assay plates at a final density of 500 cells in 5uL of media per well using the Multidrop Combi dispenser.
4. Plates were covered with stainless steel gasketed lids and incubated for 72 hours at standard cell culture conditions.
5. Viability was assessed by adding 3uL of CellTiter-Glo detection reagent (Promega).
6. Plates were covered with gasket lids and incubated for 10 minutes at room temperature.
7. Luminescence was measured on a ViewLux plate reader (PerkinElmer).
Potency is read from the fitted curve at half-maximal effect.

SMILES | Potency
COC(=O)[C@]12CCC(C)(C)C[C@H]1[C@H]1C(=O)C=C3[C@@]4(C)C=C(C#N)C(=O)C(C)(C)[C@@H]4CC[C@@]3(C)[C@]1(C)CC2 | 2630 nM (active)
CC1(C)CC[C@]2(NC(=O)C(C)(F)F)CC[C@]3(C)[C@H](C(=O)C=C4[C@@]5(C)C=C(C#N)C(=O)C(C)(C)[C@@H]5CC[C@]43C)[C@@H]2C1 | 2630 nM (active)
Nc1ccn(CC(CO)OCP(=O)(O)O)c(=O)n1 (stereo not drawn) | inactive
